Among the test systems are T-47D breast; BT-549 breast; MDA-MB-435 melanoma; SW-620 colon; MCF7 breast; HCT-116 colon; HCC-2998 colon; KM12 colon.
Common to all, as to assay: NCI-60 one-dose screen, 48 h (100 = growth as untreated, 0 = no growth, -100 = all killed)
Settings in all cases: 10 µM unless noted

This is part of a sample that, as a whole, favours compounds with a hit. Of some 83,000 tested, about 20% had one in any assay.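 Values shown are percent growth following 48 h exposure of cells in 96-well plates to a single concentration of compound; below 10 was considered active.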 Values without a mark were called inactive. Active and inactive are the calls of the source.

As for `COc1ccc(/C=N\Nc2nc(SCC(C)C)nc(-c3ccc(OC)cc3)c2C#N)cc1`, the growth with T-47D breast was 16.2%; with BT-549 breast it was 110%; in the test with MDA-MB-435 melanoma, 68.5%; with SW-620 colon, 51%; in the test with MCF7 breast, 59.3%; with HCT-116 colon, 2.29% (active). Further, the growth was 64.2% in the test on HCC-2998 colon and 62.6% in the test on KM12 colon.

In the case of `C=C(C)[C@@H]1CC[C@]2(C(=O)N3CCN(C)CC3)CC[C@]3(C)[C@H](CC[C@@H]4[C@@]5(C)CC(CCCNC(C)=O)(CCCNC(C)=O)[C@H](OC(C)=O)C(C)(C)[C@@H]5CC[C@]43C)[C@@H]12`, the growth in the test with T-47D breast was 89.9%; in the test on BT-549 breast it was 104%; in the test with MDA-MB-435 melanoma, 94.4%; with SW-620 colon it was 99.2%; in the test with MCF7 breast, 89.1%; in the test with HCT-116 colon, 90.7%. For the same compound, the growth in the test on HCC-2998 colon is 106%; in the test with KM12 colon, 107%.

On to `CCOC(=O)C1=C(C)NC(=O)NC1c1c(Cl)n(-c2ccccc2)c2ccccc12` (configuration not stated), for which the growth with T-47D breast was 90.4%; in the test with BT-549 breast it was 70.4%; in the test with MDA-MB-435 melanoma, 54%; in the test on SW-620 colon, 83.2%; with MCF7 breast it was 87.9%; in the test on HCT-116 colon, 69.1%. Besides, the results for the growth in the test with HCC-2998 colon and with KM12 colon were 91.8% and 92.3%, respectively.

Turning to `CCCCn1c(C(=O)c2c[nH]c3ccccc23)n[nH]c1=S`, the growth was 77.5% in the test with T-47D breast; 114% in the test on BT-549 breast; 98.7% in the test with MDA-MB-435 melanoma; 101% in the test with SW-620 colon; 73.2% in the test on MCF7 breast; 92.4% in the test on HCT-116 colon. Moreover, the figures for the growth with HCC-2998 colon and in the test on KM12 colon were 101% and 92.2%, respectively.

For the compound `CCCCCCCCCCCCC[C@H](O)C[C@H](O)[C@H](C)N`, the growth with T-47D breast is 122% [1.25 µM]; in the test on BT-549 breast, 107% [1.25 µM]; in the test on MDA-MB-435 melanoma, 116% [1.25 µM]; with SW-620 colon, 99.9% [1.25 µM]; with MCF7 breast it was 104% [1.25 µM]; in the test on HCT-116 colon, 83.1% [1.25 µM]. Also, the growth in the test on HCC-2998 colon was 26.7% [1.25 µM]; in the test on KM12 colon, 116% [1.25 µM].

For `CCN1C(=O)/C(=c2\sc3n(c2=O)C2C(NN=3)N(CC)C(=O)N2CC)c2ccccc21` (configuration not stated), the growth in the test on T-47D breast is 39.5%; with BT-549 breast, 17.8%; with MDA-MB-435 melanoma it was -32.6% (active); with SW-620 colon, 29.7%; in the test with MCF7 breast, 26%; with HCT-116 colon it was 9.36% (active). In addition, the growth is 30% in the test on HCC-2998 colon and 13.7% with KM12 colon.

As for `COc1cc(/C=N/NC(=O)CCN2c3ccccc3Sc3ccccc32)cc(OC)c1OC`, the growth in the test on T-47D breast was 41.5%; in the test on BT-549 breast it was 88.6%; in the test on MDA-MB-435 melanoma it was 87.4%; with SW-620 colon, 90.8%; with MCF7 breast, 97.3%; with HCT-116 colon, 80.1%. The growth with HCC-2998 colon is 113%; with KM12 colon it was 81.4%.

In the case of `N#C/C(=C\c1ccccc1Cl)c1cc2ccccc2[nH]1`, the growth was 38% with T-47D breast; 89.1% with BT-549 breast; 101% in the test with MDA-MB-435 melanoma; 89% with SW-620 colon; 36% with MCF7 breast; 87.4% with HCT-116 colon. In addition, the growth in the test on HCC-2998 colon was 111%; in the test with KM12 colon, 82.6%.

Take `CCCCCO/N=C\c1c2c(O)c3c(O)c(C)c4c(c3c1O)C(=O)C(C)(O/C=C\C(OC)C(C)C(OC(C)=O)C(C)C(O)C(C)C(O)C(C)/C=C\C=C(\C)C(=O)N2)O4` (configuration not stated): the growth in the test on T-47D breast was 26.8%; in the test with BT-549 breast it was 33.1%; in the test with MDA-MB-435 melanoma, 15.8%; in the test with SW-620 colon, 18.3%; in the test on MCF7 breast it was 17%; in the test with HCT-116 colon, 9.51% (active). Also, the growth in the test with HCC-2998 colon was 6.51% (active); with KM12 colon, 17.3%.

`O=C(CCCOc1ccc(Br)cc1)Nc1ncc(Cc2ccc(F)cc2)s1`: the growth in the test on T-47D breast was 58%; in the test on BT-549 breast, 82%; with MDA-MB-435 melanoma it was -27.2% (active); in the test with SW-620 colon, 58.2%; with MCF7 breast, 23.7%; in the test on HCT-116 colon it was 36.6%. Also, the growth in the test with HCC-2998 colon is 73.9%; in the test with KM12 colon, 36.2%.

As to `Cc1ccc(S(=O)(=O)OC[C@@]2(C)CC[C@]3(C)CC[C@]4(C)C(=C3C2)C=C[C@@H]2[C@@]3(C)CCCNC(C)(C)[C@@H]3CC[C@]24C)cc1`, the growth is -57.7% (active) in the test with T-47D breast; 83.6% with BT-549 breast; -38.2% (active) in the test on MDA-MB-435 melanoma; -85.8% (active) in the test on SW-620 colon; -4.17% (active) in the test on MCF7 breast; -91.4% (active) in the test on HCT-116 colon. Also, the results for the growth in the test with HCC-2998 colon and in the test with KM12 colon were -29% (active) and -75.8% (active), respectively.

On to `O=[N+]([O-])c1cc(C(F)(F)F)ccc1Sc1ccc(C(F)(F)F)cc1[N+](=O)[O-]`, for which the growth in the test with T-47D breast is 70%; with BT-549 breast, 79.3%; with MDA-MB-435 melanoma, 21.3%; in the test with SW-620 colon, 20.6%; in the test with MCF7 breast it was 67.7%; in the test with HCT-116 colon it was 10.7%. Further, the growth in the test on HCC-2998 colon is 99.4%; with KM12 colon it was 65.8%.

For the compound `CN1CCN(c2ccc(Nc3ncc(C(N)=O)c(NCCCNC(=O)C4CCC4)n3)cc2)CC1`, the growth with T-47D breast is 107%; in the test with BT-549 breast, 19.4%; in the test on MDA-MB-435 melanoma it was 66.9%; in the test on SW-620 colon, 70.9%; with MCF7 breast it was 48.9%; in the test on HCT-116 colon it was 43.2%. For the same compound, the growth in the test with HCC-2998 colon was 85.6%; in the test on KM12 colon it was 82.1%.

For `Cc1ccc(-c2nc3nc(-c4ccccc4)nc(N4CCN(S(=O)(=O)c5ccccc5)CC4)c3o2)cc1`, the growth in the test with T-47D breast is 94.5%; with BT-549 breast it was 64.5%; in the test with MDA-MB-435 melanoma, 95.7%; in the test with SW-620 colon, 92.9%; in the test with MCF7 breast, 92.7%; in the test with HCT-116 colon, 65.2%. The growth in the test with HCC-2998 colon was 102%; in the test on KM12 colon, 104%.

The values above are taken from PubChem BioAssay (NCI).
